# Laboratory results published in PubChem BioAssay (Tox21).
# Activity calls are given as the source filed them. A call without a number means that no potency is given here. Calls follow the shape of the dose curve; as a rule, active = well fitted activation curve with a large enough effect in the repeat runs; inconclusive = weak or mixed curves; inactive = flat fitted curve, though single readings scatter.
# Molecular target: KiSS-1 receptor (Homo sapiens) (UniProt Q969F8)
# Assay: Human kisspeptin (KISS1R) small molecule agonists, calcium flux assay in KISS1R-HEK293 cells (AID 1920064)
# Conditions: KISS1R-HEK293, calcium flux fluorescence, agonist; series mostly up to 76.8 µM
# Description: National Center for Advancing Translational Sciences [NCATS]
# Division of Preclinical Innovation [DPI]
# U.S. Environmental Protection Agency [EPA]
# National Institutes of Environmental Health Sciences [NIEHS]
# National Toxicology Program [NTP]
# U.S. Food and Drug Administration [FDA]
# Kisspeptin and its receptor KISS1R play key roles in mammalian reproduction due to their involvement in the onset of puberty and control of the hypothalamic-pituitary-gonadal axis such as regulates GnRH release from the hypothalamus. The kisspeptin/KISS1R system also plays a direct role in peripheral organs (including the ovary, testis, uterus, and placenta) and is implicated in reproductive diseases such as miscarriage and polycystic ovary syndrome (PCOS). Abnormal KISS1R activity is associated with abnormal puberty, infertility, endometriosis, and hormone-dependent tumors. The KISS1 receptor (KISS1R, also called GPR54), a G-protein-coupled receptor (GPCR), acts (through phospholipase C) to increase intracellular inositol trisphosphate and then release intracellular calcium stores. Cell-based KISS1R-HEK293 assay is using HEK293 cells that have been genetically engineered to express the human KISS1R, which activity can be measured by calcium signaling. A compound/drug can activate (agonist) KISS1R that can be monitored by levels of intracellular calcium.
# KISS1R-HEK293 cells developed by Codex Corp contain human KISS1R gene, which was stably integrated into HEK 293 cells. The compound activation can be detected by fluorescence intensity via calcium flux assay. This cell line has been used to screen the Tox21 10K compound library to identify agonists of KISS1R.
# KISS1R-Hek293 cells were dispensed at 1500 cells/4uL/well in 1536-well black wall/clear bottom plates using a multidrop dispenser. After the assay plates were incubated at a 37 C/5% CO2 incubator for 18 hours, 4 microL of Calcium Dye Solution was added to each well. The plates were incubated at 37 C for 1 hour. And then 23 nL of compounds dissolved in DMSO, positive controls, or DMSO only was transferred to the assay plate by a pin tool station. The fluorescence intensity in the plates was measured using FDSS 7000EX kinetic plate reader with a filter set of Ex/Em=480/540 for 3 min at 1 sec intervals. Each test compound was measured at 15 concentrations and in triplicates.
# Sequence of KiSS-1 receptor (Homo sapiens) (Q969F8 whole entry, looked up): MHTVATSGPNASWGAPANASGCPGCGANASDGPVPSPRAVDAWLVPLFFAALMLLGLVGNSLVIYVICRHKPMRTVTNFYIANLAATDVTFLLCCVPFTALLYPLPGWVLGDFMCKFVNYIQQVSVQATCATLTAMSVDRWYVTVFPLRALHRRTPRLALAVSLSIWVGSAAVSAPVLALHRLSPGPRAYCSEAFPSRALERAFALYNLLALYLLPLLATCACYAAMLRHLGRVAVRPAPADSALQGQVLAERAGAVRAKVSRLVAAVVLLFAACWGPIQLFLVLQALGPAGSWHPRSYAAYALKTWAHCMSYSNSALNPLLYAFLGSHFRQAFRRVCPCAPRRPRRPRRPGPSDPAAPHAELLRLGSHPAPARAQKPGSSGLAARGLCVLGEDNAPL
row,SMILES,Potency
1,CCN(CC)C(=O)SCc1ccc(Cl)cc1,inactive
2,CCCCOCCOC(C)=O,inactive
3,C=C(C)C(=O)OCC(CC)CCCC (stereo not given),inactive
4,NC1(c2ccccc2)CCCCC1,inactive
5,C[C@]12CCC(=O)C(O)=C1CC[C@@H]1[C@@H]2CC[C@]2(C)C(=O)CC[C@@H]12,inactive
6,COC(=O)c1cncn1C(C)c1ccccc1 (stereo not given),inactive
7,CCN(CC)CCN1C(=O)CN=C(c2ccccc2F)c2cc(Cl)ccc21,inactive
8,CC(=O)/C=C/c1ccccc1,inactive
9,CN=C=O,inactive
10,Nc1ccc(Cl)c(Cl)c1,inactive
11,O=[N+]([O-])O[C@H]1CO[C@H]2[C@@H]1OC[C@H]2O[N+](=O)[O-],inactive
12,O=S(=O)(Oc1ccc(Cl)cc1)c1ccc(Cl)cc1,inactive
13,Cc1ncc(CNC(=O)N(CCCl)N=O)c(N)n1,inactive
14,CC(C)NC(=O)N1CC(=O)N(c2cc(Cl)cc(Cl)c2)C1=O,inactive
15,[Cd+2].[Cl-].[Cl-],inactive
16,NCc1cccnc1,inactive
17,CCCCn1cc[n+](C)c1C,inactive
18,O=[N+]([O-])c1ccc(Oc2ccc(Cl)cc2Cl)cc1,inactive
19,C=CCO,inactive
20,O=NN1CCCCCCC1,inactive

row,SMILES,Potency
1,Clc1ccc(C(c2ccc(Cl)cc2)C(Cl)Cl)cc1,inactive
2,Clc1ccc(C(c2ccc(Cl)cc2)C(Cl)(Cl)Cl)cc1,inactive
3,[O]=[Cr][O][Cr]=[O],inactive
4,C[C@]12CCC(=O)C[C@@H]1CC[C@@H]1[C@@H]2CC[C@]2(C)[C@@H](O)CC[C@@H]12,inactive
5,C[N+](C)(C)Cc1ccccc1,inactive
6,N#Cc1ccccc1N,inactive
7,COC(=O)c1sccc1S(=O)(=O)NC(=O)Nc1nc(C)nc(OC)n1,inactive
8,COC[C@H](C)N(C(=O)CCl)c1c(C)csc1C,inactive
9,Oc1ccc(Cl)cc1,inactive
10,CCOCN(C(=O)CCl)c1c(C)cccc1CC,inactive
11,c1ccc2c(c1)CCCC2,inactive
12,Cc1ccc(N=CN(C)C=Nc2ccc(C)cc2C)c(C)c1,inactive
13,CNC(=O)NC(O)C(Cl)(Cl)Cl (stereo not given),inactive
14,Cc1ccc(N)cc1C,inactive
15,Clc1ccc(C(c2ccccc2Cl)C(Cl)(Cl)Cl)cc1 (stereo not given),inactive
16,c1ccc2c(c1)Nc1ccccc1S2,inactive
17,N#CC(Cl)Cl,inactive
18,CN(C)CCO,inactive
19,CCc1cnc(C2=NC(C)(C(C)C)C(=O)N2)c(C(=O)O)c1 (stereo not given),inactive
20,O=[N+]([O-])c1cccc(O)c1,inactive
